In PubChem BioAssay (NCATS):
Records with an inconclusive call do not appear. Entries that show only a call come without a potency. The source made the active and inactive calls. Unless noted, the call rests on the fitted dose curve; in most records, active means well fitted curve in the direction sought with a large enough effect; inconclusive means small, poorly fitted or top-dose-only effect, or another doubt; inactive means no such curve, though single readings can be large; an effect the other way counts as inactive or inconclusive.

How the values were obtained:
[1] = target: Transient receptor potential cation channel subfamily V member 1 (Homo sapiens) (UniProt Q8NER1); test: HTS Assay for Compounds that Act as Enhancers of the Vanilloid Receptor 1 (AID 488979)
Sequence of Transient receptor potential cation channel subfamily V member 1 (Homo sapiens) (Q8NER1 whole entry, looked up): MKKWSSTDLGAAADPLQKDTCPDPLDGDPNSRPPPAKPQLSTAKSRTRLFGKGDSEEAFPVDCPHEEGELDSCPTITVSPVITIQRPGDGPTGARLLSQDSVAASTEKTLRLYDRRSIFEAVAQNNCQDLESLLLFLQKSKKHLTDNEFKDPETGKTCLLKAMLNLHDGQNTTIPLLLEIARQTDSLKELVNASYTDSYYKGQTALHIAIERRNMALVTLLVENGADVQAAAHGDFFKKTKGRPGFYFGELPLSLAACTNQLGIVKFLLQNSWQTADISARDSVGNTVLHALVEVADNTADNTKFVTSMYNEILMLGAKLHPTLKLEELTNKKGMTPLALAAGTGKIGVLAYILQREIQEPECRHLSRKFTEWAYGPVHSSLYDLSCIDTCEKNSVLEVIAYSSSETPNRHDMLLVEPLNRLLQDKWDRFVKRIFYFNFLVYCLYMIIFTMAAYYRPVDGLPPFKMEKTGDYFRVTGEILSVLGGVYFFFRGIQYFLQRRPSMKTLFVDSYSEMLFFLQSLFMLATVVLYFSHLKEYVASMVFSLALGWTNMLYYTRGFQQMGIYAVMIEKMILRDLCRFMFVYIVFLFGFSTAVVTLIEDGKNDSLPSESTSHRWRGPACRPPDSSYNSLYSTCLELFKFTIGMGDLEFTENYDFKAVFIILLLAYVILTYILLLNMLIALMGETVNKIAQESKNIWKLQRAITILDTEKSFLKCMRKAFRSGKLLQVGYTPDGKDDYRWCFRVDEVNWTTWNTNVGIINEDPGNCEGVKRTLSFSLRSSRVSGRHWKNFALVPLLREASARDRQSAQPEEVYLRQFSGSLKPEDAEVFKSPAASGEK
Summary of the method: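 Calcium influx kinetics via Fluo-8 (480/520 nm) in TRPV1-expressing cells, 2000/well cultured overnight at 35.5C. Compound-alone read 3 min (agonist phase), followed by EC20 capsaicin challenge for 2 min (enhancer phase).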

[2] = target: Thyrotropin receptor (Homo sapiens) (UniProt P16473); test: qHTS Assay for Antagonists of the Thyroid Stimulating Hormone Receptor (AID 488980); further: series mostly up to about 58 µM
Summary of the method: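 TSHR-HEK293 cells; 70 uM RO 20-1724 PDE inhibitor; compound + EC80 TSH (4 nM final); anti-cAMP cryptate antibody/cAMP-d2 in lysis buffer, 30 min RT; HTRF 665/620 nm read.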

[3] = target: D(1A) dopamine receptor (Homo sapiens) (UniProt P21728); test: HTS Assay for Allosteric Agonists of the Human D1 Dopamine Receptor: Primary Screen for Agonists (AID 488981)
Summary of the method: (§1)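 Calcium flux in an inducible, force-coupled HEK293 Trex D1 line (overnight at 30 C): agonist mode is the 180 s kinetic read after compound; potentiator mode is the following 180 s read after dopamine at EC20.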

[4] = target: D(1A) dopamine receptor (Homo sapiens) (UniProt P21728); test: HTS Assay for Allosteric Agonists of the Human D1 Dopamine Receptor: Primary Screen for Potentiators (AID 488982)
Summary of the method: as §1

[5] = target: D(1A) dopamine receptor (Homo sapiens) (UniProt P21728); test: HTS Assay for Allosteric Agonists of the Human D1 Dopamine Receptor: Primary Screen for Antagonists (AID 488983);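 further: calcium flux response to an EC80 dopamine challenge measured with no-wash dye; nearly all actives have a fitted effect of over 65% in size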; further: potency means the concentration at half of the fitted maximal effect
Summary of the method: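 Tetracycline-induced HEK293 T-REx cells expressing force-coupled D1 were plated overnight at 30 C, dye-loaded for calcium, and read kinetically. Compounds were pinned in, then an EC80 dopamine challenge followed after 180 s to reveal antagonism.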

[6] = Validation screen for small molecules that induce genotoxicity in human embryonic kidney (HEK293T) cells expressing luciferase-tagged ELG1 (AID 493106)
Summary of the method: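 HEK293T cells expressing luciferase-tagged ELG1 were exposed to compound or DMSO vehicle for 16 hr at 37 °C, 5% CO2. Genotoxic stress raises ELG1 levels, so increased luciferase signal after ONE-Glo addition and 30 min at room temperature marks hits.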

[7] = target: ATPase family AAA domain-containing protein 5 (Homo sapiens) (UniProt Q96QE3); test: Validation screen for small molecules that inhibit ELG1-dependent DNA repair in human embryonic kidney (HEK293T) cells expressing luciferase-tagged ELG1 (AID 493107);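 further: cells co-treated with the DNA-damaging agent 5-fluorouridine alongside compound; series mostly up to about 46 µM; inhibitors lower the ELG1-luciferase luminescence signal; nearly all actives have a fitted effect of over 70% in size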
Sequence of ATPase family AAA domain-containing protein 5 (Homo sapiens) (Q96QE3 whole entry, looked up, the tested form may be a part): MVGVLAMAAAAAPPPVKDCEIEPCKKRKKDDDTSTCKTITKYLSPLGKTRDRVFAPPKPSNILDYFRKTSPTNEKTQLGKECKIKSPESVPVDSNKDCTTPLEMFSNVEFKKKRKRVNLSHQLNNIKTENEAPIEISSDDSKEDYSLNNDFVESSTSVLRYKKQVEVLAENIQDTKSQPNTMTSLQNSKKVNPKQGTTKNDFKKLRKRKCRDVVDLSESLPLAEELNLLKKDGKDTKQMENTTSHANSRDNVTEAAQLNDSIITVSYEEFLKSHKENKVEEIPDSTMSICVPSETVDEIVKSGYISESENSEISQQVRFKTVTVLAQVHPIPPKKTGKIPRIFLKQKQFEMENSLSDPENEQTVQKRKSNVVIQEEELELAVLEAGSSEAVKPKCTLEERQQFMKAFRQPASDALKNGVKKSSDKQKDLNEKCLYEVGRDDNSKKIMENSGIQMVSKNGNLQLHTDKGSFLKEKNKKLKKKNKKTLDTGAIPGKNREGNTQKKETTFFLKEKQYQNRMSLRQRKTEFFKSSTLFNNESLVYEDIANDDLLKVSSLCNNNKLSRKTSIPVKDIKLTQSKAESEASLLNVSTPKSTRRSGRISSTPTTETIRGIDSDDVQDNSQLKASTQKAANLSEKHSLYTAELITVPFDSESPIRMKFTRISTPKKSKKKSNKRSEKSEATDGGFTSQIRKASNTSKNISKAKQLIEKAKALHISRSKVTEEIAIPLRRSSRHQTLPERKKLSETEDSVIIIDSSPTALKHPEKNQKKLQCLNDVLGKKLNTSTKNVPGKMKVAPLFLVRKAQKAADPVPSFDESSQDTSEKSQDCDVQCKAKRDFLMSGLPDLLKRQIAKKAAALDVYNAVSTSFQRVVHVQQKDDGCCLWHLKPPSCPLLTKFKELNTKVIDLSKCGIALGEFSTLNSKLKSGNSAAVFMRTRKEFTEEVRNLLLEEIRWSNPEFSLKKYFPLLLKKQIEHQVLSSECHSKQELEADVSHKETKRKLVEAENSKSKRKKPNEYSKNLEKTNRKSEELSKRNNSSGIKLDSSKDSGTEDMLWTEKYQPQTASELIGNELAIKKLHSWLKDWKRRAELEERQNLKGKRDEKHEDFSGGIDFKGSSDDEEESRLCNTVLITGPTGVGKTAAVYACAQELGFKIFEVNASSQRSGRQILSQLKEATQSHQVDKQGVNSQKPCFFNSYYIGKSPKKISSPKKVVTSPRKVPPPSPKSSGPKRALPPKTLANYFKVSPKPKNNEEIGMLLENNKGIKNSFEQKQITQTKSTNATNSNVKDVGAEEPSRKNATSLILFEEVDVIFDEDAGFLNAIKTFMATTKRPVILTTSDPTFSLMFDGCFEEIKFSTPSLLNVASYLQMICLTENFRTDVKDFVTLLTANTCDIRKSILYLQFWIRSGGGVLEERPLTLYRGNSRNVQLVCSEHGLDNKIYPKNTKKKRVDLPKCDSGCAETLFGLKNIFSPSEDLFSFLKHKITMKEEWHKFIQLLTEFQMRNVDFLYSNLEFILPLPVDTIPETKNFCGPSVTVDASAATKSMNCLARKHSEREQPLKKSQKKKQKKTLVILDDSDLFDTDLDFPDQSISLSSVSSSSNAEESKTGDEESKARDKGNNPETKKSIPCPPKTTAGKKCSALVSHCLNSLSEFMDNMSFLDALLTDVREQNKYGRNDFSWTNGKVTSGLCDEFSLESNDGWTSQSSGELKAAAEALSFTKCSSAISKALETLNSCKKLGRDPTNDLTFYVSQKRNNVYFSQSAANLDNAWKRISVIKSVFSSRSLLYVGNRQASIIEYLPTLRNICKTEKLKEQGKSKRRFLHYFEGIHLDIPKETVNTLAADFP
Summary of the method: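 HEK293T cells expressing luciferase-tagged ELG1 were co-treated with 5-fluorouridine and compound or DMSO for 16 hr at 37 °C, 5% CO2. Luciferase activity was then read with ONE-Glo after 30 min at room temperature; suppressed signal indicates blocked ELG1 function.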

[8] = target: Thyrotropin-releasing hormone receptor (Homo sapiens) (UniProt P34981); test: qHTS for Small Molecule Agonists and Allosteric Enhancers of Human TRH Receptor: Validation Screen for Agonists (AID 493127;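 active means calcium activation more than 3 SD above the typical response in the agonist read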;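 further: intracellular calcium rise by fluo-8 fluorescence before TRH EC20 addition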); conditions: TRH receptor agonist cell assay; at 2 µM; stronger effect = higher value
Sequence of Thyrotropin-releasing hormone receptor (Homo sapiens) (P34981 whole entry, looked up): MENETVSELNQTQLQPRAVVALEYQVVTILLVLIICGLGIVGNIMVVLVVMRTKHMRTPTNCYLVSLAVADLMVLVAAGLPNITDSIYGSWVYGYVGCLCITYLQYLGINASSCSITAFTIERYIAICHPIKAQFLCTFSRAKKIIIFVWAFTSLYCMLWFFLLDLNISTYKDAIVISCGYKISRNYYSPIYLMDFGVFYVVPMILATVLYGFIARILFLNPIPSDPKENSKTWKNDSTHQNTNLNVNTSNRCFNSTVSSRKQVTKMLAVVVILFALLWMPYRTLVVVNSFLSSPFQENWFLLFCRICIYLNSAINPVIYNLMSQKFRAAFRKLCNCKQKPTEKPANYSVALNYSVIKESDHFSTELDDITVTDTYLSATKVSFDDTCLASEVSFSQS
Summary of the method: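 TRHR-expressing cells were plated overnight in serum-containing medium, then loaded with fluo-8 calcium dye at room temperature for 30 min–1.5 h. After a 10 s baseline, compound was pin-transferred and calcium fluorescence (ex 480/em 530) read kinetically for agonist response.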

[9] = Nrf2 qHTS screen for inhibitors: Validation (AID 493153; active means well fitted inhibition curve with a large enough effect in the main read-out, with a control signal flat, not every such curve was filed as active); conditions: Potency: luciferase luminescence; viability change: measured here: cytotoxicity max response
Summary of the method: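 A549 cells carrying an ARE-driven firefly luciferase reporter, in 5% FBS OPTI-MEM, were treated with compounds in concentration-response for 18-24 h at 37°C. Viability was read by CellTiter-Fluor fluorescence, then Nrf2 activity by luciferase luminescence.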

[10] = qHTS for Inhibitors of Cell Surface uPA Generation: Validation Assay (AID 493164);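 further: RAW 264.7 macrophage cells exposed to compound for 18 h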
Summary of the method: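 RAW 264.7, 4000 cells/well, o/n plating; cpd 7-pt 1:5 dilution 2.45 nM–38.3 uM final; 18 h, 37 C/5% CO2; ATP-Lite, 5 s luminescence exposure.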

[11] = target: Galactokinase (Homo sapiens) (UniProt P51570); test: qHTS Validation Assay for Inhibitors of Human Galactokinase (GALK) (AID 493189)
Sequence of Galactokinase (Homo sapiens) (P51570 whole entry, looked up): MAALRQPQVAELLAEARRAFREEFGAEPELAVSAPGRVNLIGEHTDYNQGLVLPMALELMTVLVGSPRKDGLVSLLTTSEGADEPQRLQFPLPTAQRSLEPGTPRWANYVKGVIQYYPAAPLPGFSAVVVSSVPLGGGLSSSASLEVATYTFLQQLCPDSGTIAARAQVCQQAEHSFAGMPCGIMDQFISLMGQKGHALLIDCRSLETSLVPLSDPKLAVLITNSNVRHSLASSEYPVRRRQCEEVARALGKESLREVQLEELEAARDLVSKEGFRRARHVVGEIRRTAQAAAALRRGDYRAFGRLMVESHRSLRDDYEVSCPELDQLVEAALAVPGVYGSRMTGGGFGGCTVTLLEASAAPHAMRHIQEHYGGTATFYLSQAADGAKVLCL
Summary of the method: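 Luminescence from leftover ATP (Kinase-Glo Plus, 10 min) served as read-out after a 1 h room-temperature reaction of 5 nM GALK, 100 uM galactose and 35 uM ATP at pH8.0.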

[12] = Validation screen for small molecules that induce DNA re-replication in SW480 colon adenocarcinoma cells (AID 504364)
Summary of the method: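 SW480 cells seeded at 250 per well were exposed to compound or DMSO for 48 hr at 37 C, 5% CO2, then stained with Hoechst for 40 min. DNA content per nucleus was imaged (405 nm ex, 500-530 nm em).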

[13] = target: Ubiquitin carboxyl-terminal hydrolase 1 (Homo sapiens) (UniProt O94782); test: Inhibitors of USP1/UAF1: Pilot qHTS (AID 504865); further: nearly all actives have a fitted effect of over 35% in size; further: potency means the concentration at half of the fitted maximal effect
Sequence of Ubiquitin carboxyl-terminal hydrolase 1 (Homo sapiens) (O94782 whole entry, looked up): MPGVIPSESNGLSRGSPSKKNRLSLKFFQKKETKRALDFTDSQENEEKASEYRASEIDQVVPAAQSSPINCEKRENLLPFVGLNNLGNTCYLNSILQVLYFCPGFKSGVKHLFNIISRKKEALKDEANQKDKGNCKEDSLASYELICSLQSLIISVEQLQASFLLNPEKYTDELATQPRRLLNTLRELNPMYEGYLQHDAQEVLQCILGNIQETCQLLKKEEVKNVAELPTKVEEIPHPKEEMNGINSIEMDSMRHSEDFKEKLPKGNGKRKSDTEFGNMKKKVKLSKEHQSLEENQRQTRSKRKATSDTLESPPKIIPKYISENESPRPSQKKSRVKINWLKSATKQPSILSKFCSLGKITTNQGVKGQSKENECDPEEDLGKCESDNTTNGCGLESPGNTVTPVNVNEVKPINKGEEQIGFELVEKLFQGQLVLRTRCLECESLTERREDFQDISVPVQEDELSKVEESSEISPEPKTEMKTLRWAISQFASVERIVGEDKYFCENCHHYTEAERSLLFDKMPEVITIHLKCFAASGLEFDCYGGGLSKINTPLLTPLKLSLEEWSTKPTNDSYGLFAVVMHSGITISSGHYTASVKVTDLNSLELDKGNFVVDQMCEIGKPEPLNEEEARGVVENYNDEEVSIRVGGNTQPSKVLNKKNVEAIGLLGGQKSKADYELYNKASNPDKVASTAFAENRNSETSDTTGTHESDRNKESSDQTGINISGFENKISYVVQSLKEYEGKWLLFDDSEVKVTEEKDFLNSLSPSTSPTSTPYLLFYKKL
Summary of the method: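 1nM USP1/UAF1 + cpd, 15 min RT; start w/ Ub-Rho 150nM final; kinetic FL 480/540 nm, 6 reads q60 s. Buffer 50mM HEPES pH 7.8, 0.5mM EDTA, 1mM TCEP, 0.01% Tween-20, 0.1 mg/ml BSA.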

[14] = qHTS for Inhibitors of ATXN expression: Validation of Cytotoxic Assay (AID 588349)
Summary of the method: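 HEK293 cells were dosed with titrated compounds for 72 hr at 37 degrees C. Viability was read by CellTiter Glo luminescence, with intracellular ATP as the marker of cell survival.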

[15] = qHTS for Inhibitors of ATXN expression: Validation (AID 588378); further: series mostly up to about 57 µM; nearly all actives have a fitted effect of over 75% in size
Summary of the method: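 Cells: HEK293-ATXN2-FFLuc, phenol-red free DMEM, 2 h attachment. Compound pin-transfer, 24 h, 37 degrees C, 5% CO2. CellTiter-Fluor 30 min, Ex405/Em525; Bright-Glo 5 min, luminescence 2 s exposure.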

[16] = target: Peptidyl-prolyl cis-trans isomerase NIMA-interacting 1 (Homo sapiens) (UniProt Q13526); test: qHTS Validation Assay to Find Inhibitors of Pin1 (AID 504536; active means well fitted inhibition curve with a large enough effect in the polarisation, with a control signal flat, not every such curve was filed as active; the % refers to the polarisation)
Sequence of Peptidyl-prolyl cis-trans isomerase NIMA-interacting 1 (Homo sapiens) (Q13526 whole entry, looked up): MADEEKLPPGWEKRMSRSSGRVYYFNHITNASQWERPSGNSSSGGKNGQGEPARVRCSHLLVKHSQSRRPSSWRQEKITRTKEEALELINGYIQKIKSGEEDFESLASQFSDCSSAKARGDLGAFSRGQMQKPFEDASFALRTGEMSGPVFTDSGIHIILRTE
Summary of the method: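 Fluorescence polarization competition: compounds (titration) displace HiFluor-488-labeled Pin1-1b peptide from Pin1 (0.3 uM final) in pH 7.5 HEPES buffer with DTT, 10 min at room temperature; %Activity normalized to no-enzyme wells, curves fitted.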

[17] = target: Phosphoglycerate kinase, glycosomal (Trypanosoma brucei brucei) (UniProt P07378); test: qHTS Validation Assay to Find Inhibitors of Phosphoglycerate Kinase (AID 504547)
Sequence of Phosphoglycerate kinase, glycosomal (Trypanosoma brucei brucei) (P07378 whole entry, looked up): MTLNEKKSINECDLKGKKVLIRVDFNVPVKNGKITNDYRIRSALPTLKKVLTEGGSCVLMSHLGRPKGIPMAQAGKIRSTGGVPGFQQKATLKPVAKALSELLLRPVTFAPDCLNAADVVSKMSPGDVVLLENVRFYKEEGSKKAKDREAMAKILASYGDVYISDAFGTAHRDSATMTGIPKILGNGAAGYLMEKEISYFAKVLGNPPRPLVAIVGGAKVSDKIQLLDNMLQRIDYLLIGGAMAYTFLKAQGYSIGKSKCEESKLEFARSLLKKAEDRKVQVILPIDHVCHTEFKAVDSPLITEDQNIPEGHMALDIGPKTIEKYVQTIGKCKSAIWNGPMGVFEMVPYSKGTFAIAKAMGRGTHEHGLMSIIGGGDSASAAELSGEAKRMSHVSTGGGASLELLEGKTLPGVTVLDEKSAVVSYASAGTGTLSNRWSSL
Summary of the method: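 Inhibition of the enzyme is judged by a Kinase-Glo Plus luminescent signal following a one-hour incubation at room temperature. Because 1,3-BPG is unstable, it is made in situ by GAPDH at 100nM final; no-PGK wells define the baseline.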

[18] = target: phosphoglycerate mutase (Leishmania major) (UniProt Q4Q090); test: qHTS Validation Assay to Find Inhibitors of Phosphoglycerate Mutase (AID 504548); conditions: Potency: inhibition qHTS; further: series mostly up to about 58 µM
Summary of the method: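 Lm PGAM 1.25nM final; 100 mM TEA pH 7.6, 5 mM MgCl2, 0.01% Tween-20; 45 min RT; Kinase-GloPlus, 10 min; end-point luminescence. Enzyme-free wells as negative controls.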

SMILES | outcome [1] | outcome [2] | Potency [3] | Potency [4] | Potency [5] | Potency [6] | Potency [7] | activation [8] | Potency [9] | viability change [9] [%] | outcome [10] | Potency [11] | Potency [12] | Potency [13] | Potency [14] | Potency [15] | Potency [16] | Potency [17] | Potency [18]
CCCCCC[C@@H]([C@@H](C)O)n1cnc2c(N)ncnc21 | inactive | inactive | inactive | inactive | inactive | inactive | inactive | 0.875% (inactive) | inactive | 0.22 | inactive | inactive | inactive | inactive | inactive | inactive | – | – | –
NCCCCN | inactive | inactive | inactive | inactive | inactive | inactive | inactive | 1.31% (inactive) | inactive | -1.47 | inactive | – | inactive | inactive | inactive | inactive | inactive | inactive | inactive
O=[N+]([O-])c1cccc2cn[nH]c12 | inactive | inactive | inactive | inactive | inactive | inactive | inactive | 0.5% (inactive) | inactive | -18.2 | – | inactive | inactive | inactive | inactive | inactive | inactive | inactive | inactive
CC(=O)N[C@@H](Cc1c[nH]c2ccccc12)C(=O)OCc1cc(C(F)(F)F)cc(C(F)(F)F)c1 | inactive | inactive | inactive | inactive | inactive | inactive | inactive | 2.62% (inactive) | inactive | 0.548 | inactive | – | inactive | 20 µM (active) | inactive | inactive | inactive | – | inactive
O=C(O)c1cc(=O)cc(C(=O)O)[nH]1 | inactive | inactive | inactive | inactive | inactive | inactive | inactive | 0.75% (inactive) | inactive | -5.74 | inactive | – | inactive | inactive | inactive | inactive | inactive | inactive | inactive
CN1CCC2(CCN3CCc4c(oc5ccccc45)C3C2)N(C)C1=O (stereo unspecified) | inactive | inactive | inactive | inactive | 10 µM (active) | inactive | inactive | 0.25% (inactive) | – | – | – | inactive | inactive | inactive | inactive | inactive | inactive | inactive | inactive
O=c1onc2cnc3ccccc3n12 | inactive | inactive | inactive | inactive | inactive | inactive | inactive | 0.875% (inactive) | inactive | -4.79 | inactive | inactive | – | inactive | inactive | inactive | inactive | inactive | inactive
